Measurements reported in PubChem BioAssay (Tox21).
Results filed as inconclusive are left out. A call without a number means that no potency is given here. Unmarked numbers belong to inactive results. Active and inactive are the calls of the source. Calls come from the whole dose curve; as a rule, active = well fitted curve in the direction sought with a large enough effect in the repeat runs; inconclusive = weak or mixed curves; inactive = no such curve, though single readings can be large; an effect the other way counts as inactive or inconclusive.

Key:
[1] = molecular target: Cytochrome P450 2D6 (Homo sapiens) (UniProt P10635); assay: Cytochrome P450 Family 2 Subfamily D Member 6 (CYP2D6) small molecule antagonists: luciferase reporter qHTS assay (AID 1671196); note: nearly all actives have a fitted effect of over 50% in size; note: potency is the fitted concentration of half-maximal effect; for activity change, negative = inhibition: series mostly up to about 120 µM
Sequence of Cytochrome P450 2D6 (Homo sapiens) (P10635 whole entry, looked up): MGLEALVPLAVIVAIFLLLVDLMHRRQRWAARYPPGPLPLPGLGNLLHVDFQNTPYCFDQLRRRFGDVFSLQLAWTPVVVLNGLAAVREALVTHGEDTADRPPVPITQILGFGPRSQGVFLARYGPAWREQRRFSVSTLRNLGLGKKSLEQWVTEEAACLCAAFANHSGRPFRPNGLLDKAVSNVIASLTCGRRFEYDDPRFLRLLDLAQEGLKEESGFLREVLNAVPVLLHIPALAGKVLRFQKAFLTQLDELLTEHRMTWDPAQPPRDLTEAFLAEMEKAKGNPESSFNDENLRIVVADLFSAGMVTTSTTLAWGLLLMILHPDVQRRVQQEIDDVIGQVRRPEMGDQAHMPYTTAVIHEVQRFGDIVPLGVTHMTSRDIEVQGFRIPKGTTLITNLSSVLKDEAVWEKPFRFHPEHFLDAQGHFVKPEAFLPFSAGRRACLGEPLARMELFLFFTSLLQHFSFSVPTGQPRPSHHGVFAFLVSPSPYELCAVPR
Method in brief: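 Luminescence (RLU), read 20 min after detection reagent, indicated CYP2D6 conversion of proluciferin to luciferin during a 1 h NADPH-dependent reaction at room temperature.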

[2] = molecular target: Cytochrome P450 2C19 (Homo sapiens) (UniProt P33261); assay: Cytochrome P450 Family 2 Subfamily C Member 19 (CYP2C19) small molecule antagonists: luciferase reporter qHTS assay (AID 1671197); note: nearly all actives have a fitted effect of over 65% in size; note: potency is the fitted concentration of half-maximal effect; for activity change, negative = inhibition: series mostly up to about 120 µM
Sequence of Cytochrome P450 2C19 (Homo sapiens) (P33261 whole entry, looked up): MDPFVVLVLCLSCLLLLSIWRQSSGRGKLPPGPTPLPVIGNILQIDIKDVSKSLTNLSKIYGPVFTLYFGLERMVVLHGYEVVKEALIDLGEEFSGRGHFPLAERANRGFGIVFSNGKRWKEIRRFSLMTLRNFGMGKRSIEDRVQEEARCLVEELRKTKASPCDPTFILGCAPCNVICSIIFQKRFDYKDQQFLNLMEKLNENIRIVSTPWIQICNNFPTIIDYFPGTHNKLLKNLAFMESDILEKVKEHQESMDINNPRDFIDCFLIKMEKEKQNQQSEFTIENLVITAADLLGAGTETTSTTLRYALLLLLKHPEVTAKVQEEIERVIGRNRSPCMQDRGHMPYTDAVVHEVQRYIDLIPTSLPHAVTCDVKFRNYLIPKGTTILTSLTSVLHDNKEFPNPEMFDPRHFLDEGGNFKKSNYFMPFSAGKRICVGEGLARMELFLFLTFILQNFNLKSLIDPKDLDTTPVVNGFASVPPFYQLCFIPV
Method in brief: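 Enzyme-substrate mix with proluciferin substrate (P450-Glo CYP2C19 system) preincubated with compounds 10 min at room temperature; NADPH regeneration solution added, 37C for 1 h; detection reagent stops reaction, luminescence read after 20 min. Ketoconazole positive control.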

[3] = molecular target: Cytochrome P450 2C9 (Homo sapiens) (UniProt P11712); assay: Cytochrome P450 Family 2 Subfamily C Member 9 (CYP2C9) small molecule antagonists: luciferase reporter qHTS assay (AID 1671198); note: nearly all actives have a fitted effect of over 50% in size; note: potency is the fitted concentration of half-maximal effect; for activity change, negative = inhibition: series mostly up to about 120 µM
Sequence of Cytochrome P450 2C9 (Homo sapiens) (P11712 whole entry, looked up): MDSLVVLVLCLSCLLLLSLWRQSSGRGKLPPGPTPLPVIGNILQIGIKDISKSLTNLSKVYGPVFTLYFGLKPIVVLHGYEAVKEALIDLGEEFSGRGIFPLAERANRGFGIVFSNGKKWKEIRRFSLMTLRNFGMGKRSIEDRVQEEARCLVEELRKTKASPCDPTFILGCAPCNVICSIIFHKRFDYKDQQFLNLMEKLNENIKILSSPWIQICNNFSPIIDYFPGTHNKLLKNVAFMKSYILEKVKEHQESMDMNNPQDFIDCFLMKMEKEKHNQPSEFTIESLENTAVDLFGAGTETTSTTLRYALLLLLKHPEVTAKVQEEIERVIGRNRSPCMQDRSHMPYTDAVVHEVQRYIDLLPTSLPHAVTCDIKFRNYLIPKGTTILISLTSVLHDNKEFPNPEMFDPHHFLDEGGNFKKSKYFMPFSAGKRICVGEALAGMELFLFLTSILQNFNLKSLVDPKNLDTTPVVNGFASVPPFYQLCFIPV
Method in brief: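 CYP2C9 activity was measured with a P450-Glo proluciferin substrate. Enzyme–substrate mix was held with compound for 10 min at room temperature, then NADPH regeneration solution was added for 1 h at 37C. Luciferin product was read as luminescence.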

[4] = molecular target: Cytochrome P450 1A2 (Homo sapiens) (UniProt P05177); assay: Cytochrome P450 Family 1 Subfamily A Member 2 (CYP1A2) small molecule antagonists: luciferase reporter qHTS assay (AID 1671199); note: nearly all actives have a fitted effect of over 50% in size; note: potency is the fitted concentration of half-maximal effect; for activity change, negative = inhibition: series mostly up to about 120 µM
Sequence of Cytochrome P450 1A2 (Homo sapiens) (P05177 whole entry, looked up): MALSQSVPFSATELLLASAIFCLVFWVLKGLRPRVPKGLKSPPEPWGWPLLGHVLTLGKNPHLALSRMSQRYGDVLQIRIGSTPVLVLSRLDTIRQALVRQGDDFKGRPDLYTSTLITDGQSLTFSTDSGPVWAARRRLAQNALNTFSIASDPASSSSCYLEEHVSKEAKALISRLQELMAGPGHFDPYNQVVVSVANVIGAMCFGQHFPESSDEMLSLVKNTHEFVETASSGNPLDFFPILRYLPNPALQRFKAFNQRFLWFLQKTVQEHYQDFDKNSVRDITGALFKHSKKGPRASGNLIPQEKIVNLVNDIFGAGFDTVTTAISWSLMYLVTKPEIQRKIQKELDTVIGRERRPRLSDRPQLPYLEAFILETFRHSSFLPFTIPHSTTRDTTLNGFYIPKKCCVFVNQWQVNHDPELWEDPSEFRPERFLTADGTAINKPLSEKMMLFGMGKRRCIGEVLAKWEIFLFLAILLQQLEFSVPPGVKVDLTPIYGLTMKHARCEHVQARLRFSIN
Method in brief: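 CYP1A2 turnover of a luminogenic substrate was quantified after 1 h with NADPH regeneration at room temperature. Furafylline served as positive control.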

[5] = molecular target: Voltage-gated inwardly rectifying potassium channel KCNH2 (Homo sapiens) (UniProt Q12809); assay: Human Ether-a-go-go-Related Gene (hERG) channel small molecule antagonists: fluorescence cell-based qHTS assay (AID 1671200);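 note: hERG-expressing U2OS cells given a thallium stimulus after FluxOR II dye loading; series mostly up to about 77 µM; nearly all actives have a fitted effect of over 50% in size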
Sequence of Voltage-gated inwardly rectifying potassium channel KCNH2 (Homo sapiens) (Q12809 whole entry, looked up): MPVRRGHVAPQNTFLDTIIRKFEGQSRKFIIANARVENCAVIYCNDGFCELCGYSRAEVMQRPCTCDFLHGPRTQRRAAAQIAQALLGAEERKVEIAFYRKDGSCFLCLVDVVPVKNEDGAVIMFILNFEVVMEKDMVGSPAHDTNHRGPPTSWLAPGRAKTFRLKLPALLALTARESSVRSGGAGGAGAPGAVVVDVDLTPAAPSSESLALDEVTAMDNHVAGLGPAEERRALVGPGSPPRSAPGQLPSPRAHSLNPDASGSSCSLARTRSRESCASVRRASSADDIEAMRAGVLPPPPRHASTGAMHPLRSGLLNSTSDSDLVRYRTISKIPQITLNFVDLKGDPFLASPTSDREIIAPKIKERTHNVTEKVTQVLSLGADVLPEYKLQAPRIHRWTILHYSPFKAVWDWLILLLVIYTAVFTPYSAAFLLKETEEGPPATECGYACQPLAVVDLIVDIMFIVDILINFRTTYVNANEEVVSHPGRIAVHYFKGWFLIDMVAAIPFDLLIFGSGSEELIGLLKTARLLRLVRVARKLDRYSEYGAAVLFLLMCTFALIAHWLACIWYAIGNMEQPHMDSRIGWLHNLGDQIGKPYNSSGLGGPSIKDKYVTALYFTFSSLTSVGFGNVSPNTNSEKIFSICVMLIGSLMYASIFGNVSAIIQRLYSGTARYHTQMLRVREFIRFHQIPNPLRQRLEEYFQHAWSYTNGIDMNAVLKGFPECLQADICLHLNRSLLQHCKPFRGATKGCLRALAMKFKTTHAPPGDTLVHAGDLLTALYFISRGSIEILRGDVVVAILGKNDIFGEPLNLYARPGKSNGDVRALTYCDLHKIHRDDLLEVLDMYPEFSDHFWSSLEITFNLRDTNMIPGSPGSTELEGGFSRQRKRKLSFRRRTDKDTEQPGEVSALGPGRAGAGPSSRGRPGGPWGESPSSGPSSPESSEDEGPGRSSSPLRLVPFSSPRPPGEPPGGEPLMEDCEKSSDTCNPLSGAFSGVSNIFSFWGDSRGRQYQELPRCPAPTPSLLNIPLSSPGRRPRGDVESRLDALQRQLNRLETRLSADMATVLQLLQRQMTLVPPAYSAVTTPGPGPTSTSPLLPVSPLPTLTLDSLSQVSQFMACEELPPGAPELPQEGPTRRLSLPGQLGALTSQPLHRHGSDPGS
Method in brief: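 Kinetic two-minute fluorescence traces, sampled at 1 s, were collected following thallium stimulus of U2OS cells (1000 per well) that had been cultured overnight at 37 C and loaded with FluxOR II.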

[6] = molecular target: Cytochrome P450 3A4 (Homo sapiens) (UniProt P08684); assay: Cytochrome P450 Family 3 Subfamily A Member 4 (CYP3A4) small molecule antagonists: luciferase reporter qHTS assay (AID 1671201); note: nearly all actives have a fitted effect of over 50% in size; note: potency is the fitted concentration of half-maximal effect; for activity change, negative = inhibition: series mostly up to about 120 µM
Sequence of Cytochrome P450 3A4 (Homo sapiens) (P08684 whole entry, looked up): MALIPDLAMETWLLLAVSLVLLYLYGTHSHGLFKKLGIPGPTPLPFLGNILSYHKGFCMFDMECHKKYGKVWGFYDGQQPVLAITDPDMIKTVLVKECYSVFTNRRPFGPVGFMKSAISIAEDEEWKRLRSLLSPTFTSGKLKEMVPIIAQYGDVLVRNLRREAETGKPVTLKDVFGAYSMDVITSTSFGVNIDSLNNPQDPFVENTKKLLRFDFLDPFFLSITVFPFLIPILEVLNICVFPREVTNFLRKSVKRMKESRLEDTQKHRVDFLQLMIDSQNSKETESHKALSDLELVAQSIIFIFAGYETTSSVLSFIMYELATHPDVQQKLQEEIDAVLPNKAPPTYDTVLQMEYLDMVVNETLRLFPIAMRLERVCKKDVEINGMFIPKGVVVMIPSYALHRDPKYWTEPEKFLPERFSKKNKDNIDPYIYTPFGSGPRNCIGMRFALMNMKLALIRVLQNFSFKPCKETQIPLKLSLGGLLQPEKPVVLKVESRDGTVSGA
Method in brief: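 Proluciferin-to-luciferin conversion by CYP3A4, NADPH-regenerated, 1 h RT; luminescence read as RLU. Ketoconazole as control.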

For `COc1ccc2nc(NC(=O)Nc3ccccc3)sc2c1`, the Potency [1] was “inactive”, the Potency [2] was 21.9 µM (active) and the Potency [3] was 15.5 µM (active). The Potency [4] was 12.3 µM (active), the Potency [5] was “inactive” and the Potency [6] was “inactive”.
For `CC1=C(O)C(=O)OC1C` (stereo not given), the Potency [1] was “inactive”, the Potency [2] was “inactive” and the Potency [3] was “inactive”. For the same molecule, the Potency [4] was “inactive”, the Potency [5] was “inactive” and the Potency [6] was “inactive”.
`O=C(O[C@@H](C(=O)O)[C@@H](OC(=O)c1ccccc1)C(=O)O)c1ccccc1` was tested, and the Potency [1] was 40.6 µM (active), the Potency [2] was 45.6 µM (active) and the Potency [3] was “inactive”. For the same molecule, the Potency [4] was 72.2 µM (active), the Potency [5] was “inactive” and the Potency [6] was “inactive”.
`CC(=O)O[C@H]1CC[C@@]2(C)C(=CC[C@@H]3[C@@H]2CC[C@]2(C)C(C(C)=O)=CC[C@@H]32)C1` was tested, and the Potency [1] was “inactive”, the Potency [2] was “inactive” and the Potency [3] was “inactive”. The Potency [4] was “inactive”, the Potency [5] was “inactive” and the Potency [6] was “inactive”.
For `Cc1cn([C@@H]2O[C@H](CO)[C@@H](O)[C@@H]2F)c(=O)[nH]c1=O`, the Potency [1] was “inactive”, the Potency [2] was “inactive” and the Potency [3] was “inactive”. The Potency [4] was “inactive”, the Potency [5] was “inactive” and the Potency [6] was “inactive”.
`CC1(C)S[C@@H]2[C@H](NC(=O)C(C(=O)O)c3ccccc3)C(=O)N2[C@H]1C(=O)O` (stereo not given in full) was tested, and the Potency [1] was “inactive”, the Potency [2] was “inactive” and the Potency [3] was “inactive”. For the same molecule, the Potency [4] was “inactive”, the Potency [5] was “inactive” and the Potency [6] was “inactive”.
For `O=C(O)C(=O)Cc1c[nH]c2ccccc12`, the Potency [1] was 28.3 µM (active), the Potency [2] was 79.6 µM (active) and the Potency [3] was 39.9 µM (active). For the same molecule, the Potency [4] was 35.6 µM (active), the Potency [5] was “inactive” and the Potency [6] was “inactive”.
For `CN(CC1(C)CCCO1)S(=O)(=O)c1ccc(Cl)c(S(N)(=O)=O)c1` (stereo not given), the Potency [1] was “inactive”, the Potency [2] was “inactive” and the Potency [3] was “inactive”. The Potency [4] was “inactive” and the Potency [5] was “inactive”.
With `COC(=O)N[C@H](C(=O)N[C@@H](Cc1ccccc1)[C@@H](O)CN(Cc1ccc(-c2ccccn2)cc1)NC(=O)[C@@H](NC(=O)OC)C(C)(C)C)C(C)(C)C` the Potency [1] was “inactive”, the Potency [2] was 34.7 µM (active) and the Potency [3] was 15.5 µM (active). The Potency [4] was “inactive” and the Potency [5] was “inactive”.
For `NC(=O)NS(=O)(=O)c1ccc(Cl)cc1`, the Potency [1] was “inactive”, the Potency [2] was “inactive” and the Potency [3] was “inactive”. The Potency [4] was “inactive”, the Potency [5] was “inactive” and the Potency [6] was “inactive”.
For `CC(=O)Nc1ccc(C)c(Cl)c1`, the Potency [1] was “inactive”, the Potency [2] was 22.4 µM (active) and the Potency [3] was “inactive”. The Potency [4] was 8.94 µM (active), the Potency [5] was “inactive” and the Potency [6] was 39.9 µM (active).
For `O=C(O)CN(CCN(CC(=O)O)CC(=O)O)CCN(CC(=O)O)CC(=O)O`, the activity change, negative = inhibition [1] was -5.69% [at 23.6 µM], the activity change, negative = inhibition [2] was 49.7% [at 23.6 µM] and the Potency [3] was “inactive”. The Potency [4] was “inactive”, the activity change, negative = inhibition [5] was 6.28% [at 15.8 µM] and the activity change, negative = inhibition [6] was 10.1% [at 23.6 µM].
`CN1CCN(N)CC1` was tested, and the Potency [1] was “inactive”, the Potency [2] was “inactive” and the Potency [3] was “inactive”. For the same molecule, the Potency [4] was “inactive”, the Potency [5] was “inactive” and the Potency [6] was “inactive”.
In the case of `O=C1N(c2ccccc2)c2ccccc2C1(Cc1ccncc1)Cc1ccncc1`, the Potency [1] was 30.9 µM (active), the Potency [2] was 2.45 µM (active) and the Potency [3] was 3.47 µM (active). The Potency [4] was “inactive” and the Potency [5] was “inactive”.
For `Cc1cc2nc(N)sc2cc1C`, the Potency [1] was 32 µM (active), the Potency [2] was 28.5 µM (active) and the Potency [3] was 35.9 µM (active). The Potency [4] was 1.14 µM (active), the Potency [5] was “inactive” and the Potency [6] was 25.4 µM (active).
For `CCOc1ccc(NS(=O)(=O)c2ccc(N)cc2)nn1`, the Potency [1] was “inactive”, the Potency [2] was 30.9 µM (active) and the Potency [3] was “inactive”. For the same molecule, the Potency [4] was “inactive”, the Potency [5] was “inactive” and the Potency [6] was “inactive”.
In the case of `CN(CCCN1c2ccccc2CCc2ccccc21)CC(=O)c1ccc(Cl)cc1`, the Potency [1] was 7.76 µM (active), the Potency [2] was 3.47 µM (active) and the Potency [3] was 15.5 µM (active). For the same molecule, the Potency [4] was 11 µM (active) and the Potency [5] was “inactive”.
For `COc1cc(C)ccc1C(C)C`, the Potency [1] was “inactive”, the Potency [2] was “inactive” and the Potency [3] was “inactive”. The Potency [4] was “inactive”, the Potency [5] was “inactive” and the Potency [6] was “inactive”.
`Cc1c(C(=O)NCCO)[n+](=O)c2ccccc2n1[O-]` was tested, and the Potency [1] was “inactive”, the Potency [2] was “inactive” and the Potency [3] was “inactive”. For the same molecule, the Potency [4] was “inactive”, the Potency [5] was “inactive” and the Potency [6] was “inactive”.
`CCCCc1ccc2nc(NC(=O)OC)[nH]c2c1` was tested, and the Potency [1] was “inactive”, the Potency [2] was “inactive” and the Potency [3] was “inactive”. The Potency [4] was “inactive”, the Potency [5] was “inactive” and the Potency [6] was “inactive”.
With `CCCN(CCC)C(=O)C(CCC(=O)O)NC(=O)c1ccccc1` (stereo not given) the Potency [1] was “inactive”, the Potency [2] was “inactive” and the Potency [3] was “inactive”. For the same molecule, the Potency [4] was “inactive”, the Potency [5] was “inactive” and the Potency [6] was “inactive”.
`NC/C=C/C(=O)O` was tested, and the Potency [1] was “inactive”, the Potency [2] was “inactive” and the Potency [3] was “inactive”. The Potency [4] was “inactive”, the Potency [5] was “inactive” and the Potency [6] was “inactive”.
In the case of `CCNCCO`, the Potency [1] was “inactive”, the Potency [2] was “inactive” and the Potency [3] was “inactive”. For the same molecule, the Potency [4] was “inactive”, the Potency [5] was “inactive” and the Potency [6] was “inactive”.
For `CN1CCN(c2c(F)cc3c(=O)c(C(=O)O)cn(CCF)c3c2F)CC1`, the Potency [1] was “inactive”, the Potency [2] was “inactive” and the Potency [3] was “inactive”. The Potency [4] was “inactive”, the Potency [5] was “inactive” and the Potency [6] was “inactive”.
`Cc1ccc(C(C)C)cc1O` was tested, and the Potency [1] was “inactive”, the Potency [2] was 1.78 µM (active) and the Potency [3] was 15.9 µM (active). For the same molecule, the Potency [4] was 22.4 µM (active) and the Potency [5] was “inactive”.
In the case of `Cc1ccsc1C(=CCCN1CCC[C@@H](C(=O)O)C1)c1sccc1C`, the Potency [1] was “inactive”, the Potency [2] was “inactive” and the Potency [3] was “inactive”. The Potency [4] was “inactive” and the Potency [5] was “inactive”.
